Results: PubChem BioAssay (NCI)
This is part of a sample that, as a whole, favours compounds with a hit. Of some 83,000 tested, about 20% had one in any assay.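 Growth was measured after 48 h exposure to one concentration of compound in 96-well plates. Values under 10 count as active.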 Values without a mark were called inactive. Active and inactive are the calls of the source.

Each molecule was assayed on KM12 colon (assay: NCI-60 one-dose screen, 48 h (100 = growth as untreated, 0 = no growth, -100 = all killed)). Conditions: 10 µM unless noted.
Molecule CCOc1ccc(-n2nc(C(=O)NCc3ccccc3OC)nc2-c2cc(OC)c(OC)c(OC)c2)cc1 has a growth of 33.8%. Work on O=C(CCCCCCN1CC(=O)N2[C@H](c3ccc(Br)cc3)c3[nH]c4ccccc4c3C[C@@H]2C1=O)NO yielded a growth of 60.9%. For CCN1C(=O)N(CC)C2Nn3c(s/c(=C\c4ccccc4Br)c3=O)=NC21 (centres undefined), the growth was 7.48% (active). COC(=O)c1nc(-c2ccccc2)oc1S(=O)(=O)NCC(c1ccc(Cl)cc1)N1CCOCC1 (centres undefined) gave a growth of 89%. In the case of CC1=C(C(=O)Nc2nc(-c3ccc(Cl)cc3)cs2)[C@H](c2ccc(O)cc2)NC(=O)N1, the growth is reported as 96.9%. COc1ccc(C(=O)c2cc3c(N)c(C(=O)Nc4ccccc4)sc3nc2C)cc1 was tested, and the growth was 14.9%. C#CC#CC#CC#CC#CC#CC#CC#CC[C@@H]1OC[C@@H](COC(=O)O[C@@H](C(=O)O[C@H]2C[C@@]3(O)[C@@H](OC(=O)c4ccccc4)[C@@H]4[C@]5(OC(C)=O)CO[C@@H]5C[C@H](O)[C@@]4(C)C(=O)[C@H](OC(C)=O)C(=C2C)C3(C)C)[C@@H](NC(=O)c2ccccc2)c2ccccc2)O1 was tested, and the growth was 96.6%. With CNCc1cccc2c1OCCOCCOCCNS(=O)(=O)c1ccc(cc1)-c1cnc(N)c(n1)C(=O)N2 the growth was 20.2%. CC1(C)OB(O)c2cc(-c3nc4ccc5[nH]ncc5c4c4c3CCCC4)ccc21 showed a growth of 38.7%. Molecule COc1ccc(/C=C2\COc3ccc(O)cc3C2=O)cc1 has a growth of 58%. CN1C(=O)/C(=C/c2ccc(C(=O)Nc3ncc(Cc4cccc(Cl)c4)s3)cc2)SC1=S gave a growth of 33.5%. CN(C)c1ccc(-c2nc(-c3ccccc3)c(-c3ccccc3)[nH]2)cc1 gave a growth of 96.1%. With Cc1n[nH]c2ccc(Br)cc2c1=O the growth was 95.9%. Molecule CCOc1cccc(/C=N/NC(=O)c2cccc(Nc3ccnc(C(F)(F)F)c3)c2)c1O has a growth of 38.9%. COc1ccc(CNc2c3ccccc3nc3ccccc23)c(OC)c1 gave a growth of 54.3%. In the case of COc1ccc2c(c1)c(-c1nc(-c3c[nH]c4ncccc34)cs1)cn2CCO, the growth is reported as 20.7%. COc1ccc(C(O)c2cc3c(N)c(C(=O)Nc4cccc(Cl)c4C)sc3nc2C)cc1 (centres undefined) was tested, and the growth was 6.49% (active). CC1CCN(C(=S)SCC(=O)NC(=O)c2ccccc2)CC1 gave a growth of 97%. CS(=O)(=O)Nc1cc(-c2ccc3ncc(C#N)c(Nc4ccc(F)c(Cl)c4)c3c2)cnc1Cl was tested, and the growth was 8.82% (active). CCN1C(=O)N(CC)C2C1NN=c1s/c(=C3\C(=O)N(CC(C)C)c4ccccc43)c(=O)n12 (centres undefined) showed a growth of 20.9%. O=C(CI)NC(=O)NC(=O)NCc1ccccc1 showed a growth of 88.6%. Work on CCn1cc(CNc2ccc(C(=O)Nc3cc4cc(OC)c(OC)cc4c(C)n3)cc2)cn1 yielded a growth of 33.3%. For C=CCN1C(=O)c2cccc3c(N4CCOCC4)ccc(c23)C1=O, the growth was -56.4% (active). With CC1=C2[C@@H](CC1)[C@]1(C)O[C@@](c3ccccc3)(C[C@H]1OC(=O)CO)[C@H]2OC(=O)/C=C/c1ccccc1 the growth was 88.4%. CSc1nc(C)c([N+](=O)[O-])c(N)n1 showed a growth of 99.5%. CCOC(=O)c1c(C)nc2c(c1N)/C(=C/c1ccc(OC)cc1)C(=O)N2Cc1ccccc1 was tested, and the growth was 33.6%. Molecule CCN(CC)Cc1cc(Nc2ccnc3cc(Cl)ccc23)ccc1O has a growth of 87.7%. With Cc1ccc(-c2nc3nc(-c4ccccc4)nc(N4CCCN(S(C)(=O)=O)CC4)c3o2)cc1 the growth was 86.8%. In the case of CCCCCN(CCCCC)CC(O)c1cc(C)c2ccc3cc(C(C)C)ccc3c2c1 (centres undefined), the growth is reported as -64.7% (active). Work on NC(N)=NS(=O)(=O)c1ccc(NC2=C(I)C(=O)c3ncccc3C2=O)cc1 yielded a growth of 105%. In the case of O=C1/C(=C\c2ccccn2)c2ccccc2N1c1c(Cl)cccc1Cl, the growth is reported as -2.11% (active). In the case of CCCCNC(=O)Oc1ccc(/C(=C(/C)Cc2ccc(OC)cc2)c2ccc(OCCN3CCCCC3)cc2)cc1, the growth is reported as 73.6%. O=C(/C=C/c1ccc(Cl)cc1)c1cccc(OCCCOc2cccc(C(=O)/C=C/c3ccc(Cl)cc3)c2)c1 showed a growth of 103%. For Cc1ccc(/C=C(\C#N)n2nnc3cc(F)c(F)cc32)cc1, the growth was 8% (active). O=P(O)(O)OCC1OC(n2cnc3c(NCc4ccco4)ncnc32)C(O)C1O (centres undefined) gave a growth of 44.1%. For O=C(C1=Cc2cc3ccccc3n2Cc2cnnn21)c1ccc(O)cc1, the growth was 29.5%. COc1ccc(-c2nc3c(N)c(CO)cnc3s2)cc1 was tested, and the growth was 88.4%. For COc1ccc2c(c1)c(/C(O)=C1\COC(=O)C1=O)cn2Cc1ccc(F)cc1, the growth was 109%. In the case of Cc1ccc(/C=C/C(=O)c2cccc(OCCCOc3cccc(C(=O)/C=C/c4ccc(C)cc4)c3)c2)cc1, the growth is reported as 78.8%.
